SENP6 block: SENP6 protease inhibitors, primary screen, biochemical, luminescence, uHTS. Recombinant SENP6 catalytic domain, aminoluciferin luminescence. inhibition, % at 10 µM. 330,000 tested, 1.8% active. AID 2599, 2010;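 active = inhibition above about 50% at the single tested dose, limit read from the data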;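 note: plate controls were DMSO wells with enzyme for no effect and DMSO wells lacking enzyme for full effect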
PPC-1+TRAIL kill: compounds killing PPC-1 cancer cells with TRAIL present, primary screen, TRAIL potentiator project, ATPLite luminescence, uHTS; PPC-1 cells + TRAIL, ATPLite viability luminescence; cell killing (% activity), % at 4 µM or 5 µM; 220,000 tested, 0.41% active;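 active = cell killing above 50% in the first pass at 4 µM, then a duplicate retest at 5 µM averaging 50% or more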;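 note: plate controls were cells with TRAIL plus DMSO for no effect and medium-only wells lacking cells for full effect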
SENP8 block-1: human SENP8 protease inhibitors, primary screen, biochemical, fluorescence, Nedd8 protein substrate, uHTS | recombinant SENP8 | AID 602440, 2012 | inhibition, % at 20 µM | 360,000 tested, 0.64% active | Sentrin-specific protease 8 (Homo sapiens), Q96LD8; in the data active = inhibition mostly above about 40%, no sharp cut-off; inactive = mostly below about 27%
SENP8 block-2: SENP8 protease inhibitors, primary screen, biochemical, luminescence; Sentrin-specific protease 8 (Homo sapiens), Q96LD8; purified SENP8, Z-RLRGG-aminoluciferin cleavage; inhibition, % at 10 µM; 330,000 tested, 1.2% active; in the data active = inhibition above about 50%
SENP7 inh: SENP7 protease inhibitors, primary screen, biochemical, luminescence, uHTS; Sentrin-specific protease 7 (Homo sapiens), Q9BQF6; AID 434973, 2010; recombinant SENP7, Z-RLRGG-aminoluciferin luminescence, 40 min; 330,000 tested, 1.5% active; inhibition, % at 5 µM;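 active = inhibition above about 50% at the single test dose, limit read from the data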;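 note: plate controls were DMSO with enzyme for no effect and no enzyme buffer wells for full effect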
Target sequence (Q9BQF6 706-1050 limits assumed): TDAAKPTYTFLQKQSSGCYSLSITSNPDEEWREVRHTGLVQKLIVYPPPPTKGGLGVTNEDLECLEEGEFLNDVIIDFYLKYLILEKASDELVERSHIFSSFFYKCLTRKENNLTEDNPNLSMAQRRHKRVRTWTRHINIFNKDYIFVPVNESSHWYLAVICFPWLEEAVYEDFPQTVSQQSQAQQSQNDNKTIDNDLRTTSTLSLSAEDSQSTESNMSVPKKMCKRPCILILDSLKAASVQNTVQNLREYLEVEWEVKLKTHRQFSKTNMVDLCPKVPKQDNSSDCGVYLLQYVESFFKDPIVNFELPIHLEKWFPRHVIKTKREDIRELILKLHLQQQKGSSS
C8 TRAIL sens: viability loss with TRAIL in NB7+C8 cells, primary screen, TRAIL sensitizer project, cell-based, ATPlite luminescence. inhibition (viability loss, TRAIL sensitization), % at 10 µM. 360,000 tested, 1% active;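 active = compounds causing at least 50% loss of cell viability in the single-dose screen, relative to plate controls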
SENP8 confirm: SENP8 protease inhibitors, retest, confirmation, biochemical, luminescence, single concentration; shares compounds with SENP7 inh; Recombinant SENP8, Z-RLRGG-aminoluciferin luminescence, 60 min; inhibition, % at 12.5 µM; 6,200 tested, 40% active; AID 488912, 2010;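 active = mean inhibition across replicates above about 50%, limit read from the data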
SENP6 confirm: SENP6 protease inhibitors, confirmation, biochemical, luminescence, single concentration; shares compounds with SENP7 inh; recombinant SENP6, Z-RLRGG-aminoluciferin luminescence; inhibition, % at 12.5 µM; 6,200 tested, 58% active
SENP7 confirm: SENP7 protease inhibitors, retest, confirmation, biochemical, luminescence, single concentration; inhibition, % at 12.5 µM; 6,200 tested, 69% active; AID 488917, 2010; recombinant SENP7, Z-RLRGG-aminoluciferin luminescence, 40 min; shares compounds with SENP7 inh
Casp3 select: caspase-3 protease inhibitors, confirmation, selectivity assay for SENP inhibitor project, biochemical, single concentration | shares compounds with SENP7 inh | purified caspase-3, Z-DEVD-aminoluciferin luminescence, 60 min | inhibition, % at 12.5 µM | 6,200 tested, 60% active;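 active = mean inhibition above about 50%, limit read from the data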;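 note: plate controls were enzyme with DMSO for no effect and wells without caspase-3 for full effect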
Target sequence (P42574 28-227 limits assumed): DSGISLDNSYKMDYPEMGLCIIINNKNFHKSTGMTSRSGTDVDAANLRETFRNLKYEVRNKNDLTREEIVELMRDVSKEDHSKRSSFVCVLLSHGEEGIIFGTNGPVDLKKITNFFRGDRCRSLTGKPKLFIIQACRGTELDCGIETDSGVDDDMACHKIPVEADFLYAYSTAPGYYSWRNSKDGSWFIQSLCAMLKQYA
Luc interf: counter-screen for SENP inhibitors: luminescence interference. shares compounds with SENP7 inh. Pre-incubated SENP8/Z-RLRGG-aminoluciferin, luciferase luminescence interference. inhibition, % at 12.5 µM. 6,200 tested, 39% active;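 active = mean inhibition above about 50% when retested at one dose, limit read from the data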;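 note: plate controls were DMSO wells with completed reaction for no effect and substrate without enzyme for full effect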
Numbers without * were called inactive; · = no result given. Compounds with a hit are over-represented: about 3% of the library has one in this group of screens.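 Rule for the calls, unless noted: active = mean inhibition above about 50% in the one-dose retest (limit read from the data); inactive = the rest.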

SMILES	SENP6 block	PPC-1+TRAIL kill	SENP8 block-1	SENP8 block-2	SENP7 inh	C8 TRAIL sens	SENP8 confirm	SENP6 confirm	SENP7 confirm	Casp3 select	Luc interf
Cc1cc(C)c2c(=O)[nH]c(SCC(=O)c3ccc(F)c(C)c3)nc2n1	·	5	-17	·	·	-2	·	·	·	·	·
COc1ccccc1-n1c(=O)oc2ccc(Cl)cc2c1=O	53*	10	4	40	12	30	53*	50*	55*	30	5
Cc1ccc(NC(=O)CCN2C(=O)C3CCCCC3C2=O)cc1[N+](=O)[O-] (centres undefined)	-10	·	13	-4	-13	3	·	·	·	·	·
Cc1ccc(S(=O)(=O)N(CC(=O)Nc2ccc(C)cc2C)C(=O)N2CCN(C)CC2)cc1	11	·	13	10	2	7	·	·	·	·	·
Cc1ccc(S(=O)(=O)N/N=C/c2ccc(OCC(=O)Nc3ccccc3Cl)cc2)cc1	-13	23	13	-6	0	-21	·	·	·	·	·
COc1ccc(C(=O)Nc2nc3c(s2)Cc2cc(OC)ccc2-3)cc1	82*	10	-59	90*	93*	8	29	68*	50*	19	4
O=C(Nc1ccccc1C(F)(F)F)c1cc2ccccc2o1	73*	·	17	66*	68*	25	60*	71*	92*	74*	67*
CCOC(=O)C1=NN(c2ccccc2)C(=O)/C1=C\c1ccc(N(C)C)cc1	-7	12	5	-10	-3	-3	·	·	·	·	·
C[C@H](c1ccccc1)N1C[C@H](COCc2ccccc2)Oc2cc(N3CCC[C@H]3C(N)=O)ccc2S1(=O)=O	·	·	19	·	·	-8	·	·	·	·	·
COC(=O)c1ccc(NC(=O)Nc2ccccc2C)cc1	91*	·	-1	83*	92*	45	89*	89*	99*	89*	48
O=c1cc(CO)occ1OCc1cccc(F)c1	-6	2	13	0	-8	16	·	·	·	·	·
Cc1cc2sc(NC(=O)c3ccco3)nc2cc1Cl	28	·	-123	9	71*	42	10	10	6	29	7
CC(=O)c1sc(NC(=O)C2COc3ccccc3O2)nc1C (centres undefined)	52*	·	-46	29	19	-11	20	24	62*	62*	51*
CCCc1cc(C(=O)Nc2cccc(Cl)c2)no1	98*	26	5	90*	93*	-1	94*	96*	102*	92*	90*
C=CCn1c(SCC(=O)c2c(N)n(CCC)c(=O)n(C)c2=O)nnc1-c1ccncc1	9	3	13	9	-1	-4	·	·	·	·	·
Cc1cc(/C=c2/sc3nc4ccccc4n3c2=O)c(C)n1-c1ccccn1	79*	5	-80	91*	6	80*	32	54*	29	64*	2
COc1ccc(C(=O)Nc2nc3ccc4nc(C)sc4c3s2)cc1	-8	1	-432	3	-3	10	·	·	·	·	·
CCCCN(CCCC)C(=S)NC(=O)c1ccccc1Cl	-4	4	18	-1	6	-5	·	·	·	·	·
COc1cc(NCCCCCCCN)c2ncccc2c1	94*	40	17	89*	95*	46	70*	87*	63*	97*	4
O=C(Nc1ccc(Br)cc1F)c1ccc2c(c1)OCCO2	90*	·	3	80*	86*	54*	-3	86*	98*	84*	19
O=C1/C(=C\c2cccs2)Sc2ccc3ccccc3c21	92*	12	10	88*	98*	37	9	50*	80*	78*	2
C=CCN(CC(=O)O)S(=O)(=O)c1ccccc1C(F)(F)F	10	-15	18	6	-5	-13	·	·	·	·	·
CCCCn1nnnc1C1(C)CCC(=O)N1CCCN1CCOCC1 (centres undefined)	·	·	14	·	·	-2	·	·	·	·	·
Cc1cc(C)n2nc(CCCO)nc2n1	-2	7	8	-1	1	29	·	·	·	·	·
Nc1c(C(=O)O)cnc2c(-c3ccc(Cl)cc3)cnn12	95*	34	-401	98*	100*	20	52*	100*	103*	98*	96*
SMILES	SENP6 block	PPC-1+TRAIL kill	SENP8 block-1	SENP8 block-2	SENP7 inh	C8 TRAIL sens	SENP8 confirm	SENP6 confirm	SENP7 confirm	Casp3 select	Luc interf
Cc1cnc(C(=O)Nc2ccc3c(c2)CCC3)cn1	39	19	9	12	36	13	·	·	·	·	·
Cc1ccc(NC(=S)Nc2cccnc2)c(S(=O)(=O)N2CCCCC2)c1	0	2	-4	-10	-6	-6	·	·	·	·	·
Nc1ccc2nc(-c3ccc(N)c(Cl)c3)[nH]c2c1	60*	40	-449	35	34	31	62*	59*	81*	78*	63*
CC(=O)c1cccc(-c2ccnc3c2CC(C(=O)Nc2cccc(C(F)(F)F)c2)O3)c1 (centres undefined)	·	·	10	·	·	14	·	·	·	·	·
Cc1cc(C(=O)O)ccc1N/C=C1\CCCC(C)C1=O (centres undefined)	79*	4	-44	77*	27	1	9	89*	99*	62*	88*
COc1ccc(N2CCN(C(=S)Nc3cc(C)ccc3C)CC2)cc1	-11	13	11	9	81*	2	-2	2	9	4	0
CC(C)C(=O)Nc1ccc2nn(-c3ccccc3)nc2c1	15	45	-459	1	51*	54*	42	40	71*	32	7
Cc1[nH][nH]c(=O)c1C(c1cc2c(cc1Br)OCO2)c1c(C)[nH][nH]c1=O	14	21	7	-4	-1	-3	·	·	·	·	·
CCOC(=O)C1=C(C)C(c2ccccc2OC)NC(=S)N1 (centres undefined)	-28	26	21	0	-3	-5	·	·	·	·	·
COc1ccc(SCC(=O)Nc2ccccc2Cl)cc1	-2	36	8	-4	-7	-6	·	·	·	·	·

High-throughput results from PubChem.
